Reference: the supplement of paper PMC10849652
Targets with a hit are over-represented here; the source holds about 7,900 in all. About 0.6% of all pairs of compound and target were hits.

Key:
Assay in all cases: log2 fold change, soluble protein after heating vs DMSO (PISA); higher = thermal stabilisation; K562 cells, 10 uM, 30 min; active = over 0.2 and 3.5 SD of the protein, either way, in both replicates (recomputed)
[1] = compound: C1=CC=C(C=C1)[C@H](COC2=CC3=C(C=C2)NC(=O)N3)NC(=O)C4=CC=CN(C4=O)CC5=CC(=C(C=C5)F)F
Summary of the method: (§1)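 K562 cells at 2×10^6 cells/mL were exposed to 10 μM compound for 30 min, then aliquots were heated for 3 min across 48°C-58°C, pooled, and extracted in PBS containing 0.5% NP-40 at 4°C. The supernatant after 21,000xg for 90 min was taken as soluble protein and measured by TMTpro 16plex LC-MS/MS with channel sums equalised. Thermal stability is reported relative to control samples, with values from duplicates. Fold changes are given on a log2 scale.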

[2] = compound: CC1=C(SC2=C1C(=N[C@H](C3=NN=C(N32)C)CC(=O)N)C4=CC=C(C=C4)Cl)C
Summary of the method: as §1

[3] = compound: CC1=C2C(=CC=C1)N=C(N(C2=O)C3=CC=CC=C3C)CN4C=NC5=C(N=CN=C54)N
Summary of the method: as §1

[4] = compound: Cc1sc2c(c1C)C(c1ccc(Cl)cc1)=N[C@@H](CC(=O)OC(C)(C)C)c1nnc(C)n1-2
Summary of the method: as §1

[5] = compound: c1ccc([C@@H]2C[C@H]2NC2CCNCC2)cc1
Summary of the method: as §1

Measured: log2 fold change

AP2A2 isoform 2 (UniProt O94973)
inactive: [1] -0.021 | [2] -0.02 | [3] 0.04 | [4] 0.048 | [5] 0.028

ACSM3 (UniProt Q53FZ2)
Chain of UniProt Q53FZ2 (Q53FZ2 whole entry, looked up): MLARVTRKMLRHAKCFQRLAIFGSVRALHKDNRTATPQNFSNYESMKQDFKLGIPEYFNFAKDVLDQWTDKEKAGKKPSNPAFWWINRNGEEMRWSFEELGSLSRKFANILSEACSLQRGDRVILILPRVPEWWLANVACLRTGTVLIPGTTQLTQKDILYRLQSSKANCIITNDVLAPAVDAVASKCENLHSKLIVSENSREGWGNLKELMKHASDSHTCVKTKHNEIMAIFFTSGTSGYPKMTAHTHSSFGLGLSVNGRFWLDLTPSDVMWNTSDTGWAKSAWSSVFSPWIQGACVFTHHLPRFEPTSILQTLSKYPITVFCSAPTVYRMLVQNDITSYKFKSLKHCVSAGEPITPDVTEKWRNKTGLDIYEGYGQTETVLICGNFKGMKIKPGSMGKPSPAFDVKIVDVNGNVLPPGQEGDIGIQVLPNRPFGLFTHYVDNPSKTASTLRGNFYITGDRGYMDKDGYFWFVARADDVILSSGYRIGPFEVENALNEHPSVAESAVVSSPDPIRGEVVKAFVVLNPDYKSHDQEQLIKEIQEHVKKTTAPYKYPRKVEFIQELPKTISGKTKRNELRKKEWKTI
inactive: [1] -0.046 | [2] -0.051 | [3] 0.091 | [4] -0.03 | [5] -0.029

ARMC8 (UniProt Q8IUR7)
inactive: [1] 0.05 | [2] -0.005 | [3] 0 | [4] 0.021 | [5] 0.011

AGPS (UniProt O00116)
inactive: [1] -0.046 | [2] 0.081 | [3] 0.079 | [4] -0.031 | [5] -0.051

ADD3 (UniProt Q9UEY8)
inactive: [1] 0.019 | [2] 0.034 | [3] 0.023 | [4] -0.002 | [5] 0.029

BID isoform 2 (UniProt P55957)
Chain of UniProt P55957 (P55957 whole entry, looked up): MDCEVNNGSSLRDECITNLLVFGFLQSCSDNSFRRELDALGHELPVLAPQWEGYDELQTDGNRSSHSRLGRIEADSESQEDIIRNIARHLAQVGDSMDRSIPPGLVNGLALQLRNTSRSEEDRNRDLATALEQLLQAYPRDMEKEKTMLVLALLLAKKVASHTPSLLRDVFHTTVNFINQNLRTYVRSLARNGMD
inactive: [1] -0.036 | [2] 0.059 | [3] 0.081 | [4] -0.076 | [5] -0.053

ATP13A2 (UniProt Q9NQ11)
Chain of UniProt Q9NQ11 (Q9NQ11 whole entry, looked up): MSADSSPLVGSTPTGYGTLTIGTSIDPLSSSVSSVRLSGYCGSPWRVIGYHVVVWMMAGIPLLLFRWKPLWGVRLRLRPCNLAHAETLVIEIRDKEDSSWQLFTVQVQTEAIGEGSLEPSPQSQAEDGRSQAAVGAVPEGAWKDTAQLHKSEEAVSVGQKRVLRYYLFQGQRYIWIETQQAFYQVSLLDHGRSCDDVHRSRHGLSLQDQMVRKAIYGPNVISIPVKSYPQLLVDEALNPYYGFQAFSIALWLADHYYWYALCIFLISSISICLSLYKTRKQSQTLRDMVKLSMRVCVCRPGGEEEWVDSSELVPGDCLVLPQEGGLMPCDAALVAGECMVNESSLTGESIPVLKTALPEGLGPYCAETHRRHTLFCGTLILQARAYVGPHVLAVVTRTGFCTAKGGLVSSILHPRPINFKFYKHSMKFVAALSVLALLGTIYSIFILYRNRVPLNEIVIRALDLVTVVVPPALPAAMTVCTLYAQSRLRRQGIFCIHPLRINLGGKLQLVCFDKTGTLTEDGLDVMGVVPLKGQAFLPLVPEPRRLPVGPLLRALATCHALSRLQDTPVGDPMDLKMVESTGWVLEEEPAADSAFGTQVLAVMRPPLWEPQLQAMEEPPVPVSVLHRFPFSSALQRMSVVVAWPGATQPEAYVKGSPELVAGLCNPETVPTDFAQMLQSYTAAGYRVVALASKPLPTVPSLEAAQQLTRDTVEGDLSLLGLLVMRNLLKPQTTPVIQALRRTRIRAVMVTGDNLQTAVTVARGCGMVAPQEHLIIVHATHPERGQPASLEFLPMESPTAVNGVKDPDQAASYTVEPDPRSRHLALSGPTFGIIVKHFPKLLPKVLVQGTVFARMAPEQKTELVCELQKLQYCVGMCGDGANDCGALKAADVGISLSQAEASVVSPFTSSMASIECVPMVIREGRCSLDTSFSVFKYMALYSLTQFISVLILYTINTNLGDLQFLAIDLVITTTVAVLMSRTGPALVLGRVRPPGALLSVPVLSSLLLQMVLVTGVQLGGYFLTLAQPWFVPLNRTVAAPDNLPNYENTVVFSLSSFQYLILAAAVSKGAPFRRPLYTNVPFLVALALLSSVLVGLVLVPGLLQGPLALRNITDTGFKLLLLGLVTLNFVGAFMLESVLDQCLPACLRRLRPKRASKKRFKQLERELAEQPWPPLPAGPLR
inactive: [1] 0.031 | [2] -0.075 | [3] 0.007 | [4] -0.062 | [5] 0.092

ATXN3 isoform 1 (UniProt P54252)
Chain of UniProt P54252 (P54252 whole entry, looked up): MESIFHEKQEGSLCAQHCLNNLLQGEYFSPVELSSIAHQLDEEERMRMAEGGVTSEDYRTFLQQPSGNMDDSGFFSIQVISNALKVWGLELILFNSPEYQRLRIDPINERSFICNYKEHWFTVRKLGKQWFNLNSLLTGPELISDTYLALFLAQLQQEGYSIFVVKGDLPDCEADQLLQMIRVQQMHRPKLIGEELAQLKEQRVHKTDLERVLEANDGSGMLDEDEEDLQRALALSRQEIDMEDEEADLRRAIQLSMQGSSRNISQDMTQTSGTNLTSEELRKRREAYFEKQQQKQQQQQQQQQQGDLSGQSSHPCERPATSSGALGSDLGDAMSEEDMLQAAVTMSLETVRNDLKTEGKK
inactive: [1] -0.012 | [2] 0.001 | [3] 0.118 | [4] -0.068 | [5] 0

ARGLU1 (UniProt Q9NWB6)
inactive: [1] 0.072 | [2] -0.117 | [3] -0.013 | [4] 0.01 | [5] 0.096

AIFM2 (UniProt Q9BRQ8)
Chain of UniProt Q9BRQ8 (Q9BRQ8 whole entry, looked up): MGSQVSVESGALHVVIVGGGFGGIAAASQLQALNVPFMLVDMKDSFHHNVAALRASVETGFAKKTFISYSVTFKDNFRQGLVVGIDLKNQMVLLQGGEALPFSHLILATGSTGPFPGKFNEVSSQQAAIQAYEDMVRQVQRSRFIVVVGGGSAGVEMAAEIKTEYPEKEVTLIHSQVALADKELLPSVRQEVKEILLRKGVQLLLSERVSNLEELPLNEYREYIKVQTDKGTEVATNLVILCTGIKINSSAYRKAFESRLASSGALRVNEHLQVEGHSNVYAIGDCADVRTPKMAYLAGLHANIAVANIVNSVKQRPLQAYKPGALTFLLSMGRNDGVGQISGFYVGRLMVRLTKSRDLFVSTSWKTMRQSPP
inactive: [1] 0.036 | [2] 0.047 | [3] 0.026 | [4] 0.045 | [5] 0

AARS2 (UniProt Q5JTZ9)
inactive: [1] -0.047 | [2] 0.081 | [3] 0.044 | [4] 0.005 | [5] -0.016

AP2S1 (UniProt P53680)
Chain of UniProt P53680 (P53680 whole entry, looked up): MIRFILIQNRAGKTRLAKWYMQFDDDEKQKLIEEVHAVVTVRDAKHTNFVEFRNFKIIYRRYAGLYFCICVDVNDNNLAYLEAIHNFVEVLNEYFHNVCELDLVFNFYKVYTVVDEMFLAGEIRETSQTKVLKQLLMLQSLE
inactive: [1] -0.013 | [2] -0.007 | [3] -0.036 | [4] 0.037 | [5] 0.043

AK6 (UniProt Q9Y3D8)
Chain of UniProt Q9Y3D8 (Q9Y3D8 whole entry, looked up): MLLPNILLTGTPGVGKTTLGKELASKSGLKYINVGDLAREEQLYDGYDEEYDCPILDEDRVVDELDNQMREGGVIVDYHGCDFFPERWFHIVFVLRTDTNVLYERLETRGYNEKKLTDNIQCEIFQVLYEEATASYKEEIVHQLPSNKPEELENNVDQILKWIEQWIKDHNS
inactive: [1] -0.043 | [2] 0.042 | [3] 0.2 | [4] -0.014 | [5] -0.008

AFG1L (UniProt Q8WV93)
inactive: [1] 0.025 | [2] 0.096 | [3] -0.008 | [4] -0.074 | [5] -0.129

ATIC (UniProt P31939)
inactive: [1] -0.023 | [2] 0.039 | [3] 0.073 | [4] -0.041 | [5] -0.012

ATP6V1C1 (UniProt P21283)
inactive: [1] -0.011 | [2] 0.004 | [3] 0.05 | [4] -0.002 | [5] -0.039

AFDN isoform 5 (UniProt P55196)
inactive: [1] -0.04 | [2] 0.055 | [3] 0.069 | [4] -0.018 | [5] -0.023

ACSF3 (UniProt Q4G176)
inactive: [1] 0.037 | [2] 0.086 | [3] 0.12 | [4] -0.067 | [5] 0.063

ATP1A4 (UniProt Q13733)
inactive: [1] -0.084 | [2] -0.142 | [3] 0.035 | [4] 0.036 | [5] 0.056

ACBD6 (UniProt Q9BR61)
inactive: [1] -0.033 | [2] 0.087 | [3] 0.1 | [4] -0.072 | [5] 0.073

ADPRHL2 (UniProt Q9NX46)
Chain of UniProt Q9NX46 (Q9NX46 whole entry, looked up): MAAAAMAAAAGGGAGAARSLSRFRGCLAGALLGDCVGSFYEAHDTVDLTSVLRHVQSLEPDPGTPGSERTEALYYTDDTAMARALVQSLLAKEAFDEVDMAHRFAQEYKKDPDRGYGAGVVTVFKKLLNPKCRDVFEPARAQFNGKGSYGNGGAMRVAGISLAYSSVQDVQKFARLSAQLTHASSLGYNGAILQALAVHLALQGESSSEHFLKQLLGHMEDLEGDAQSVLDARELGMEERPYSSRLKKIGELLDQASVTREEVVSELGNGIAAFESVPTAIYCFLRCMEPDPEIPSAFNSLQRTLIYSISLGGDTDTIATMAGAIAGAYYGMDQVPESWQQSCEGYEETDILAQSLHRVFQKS
inactive: [1] -0.09 | [2] 0.08 | [3] 0.034 | [4] -0.057 | [5] -0.087

ALDH9A1 (UniProt P49189)
inactive: [1] 0.059 | [2] -0.193 | [3] 0.03 | [4] 0.098 | [5] 0.156

BRD8 isoform 2 (UniProt Q9H0E9)
Chain of UniProt Q9H0E9 (Q9H0E9 whole entry, looked up): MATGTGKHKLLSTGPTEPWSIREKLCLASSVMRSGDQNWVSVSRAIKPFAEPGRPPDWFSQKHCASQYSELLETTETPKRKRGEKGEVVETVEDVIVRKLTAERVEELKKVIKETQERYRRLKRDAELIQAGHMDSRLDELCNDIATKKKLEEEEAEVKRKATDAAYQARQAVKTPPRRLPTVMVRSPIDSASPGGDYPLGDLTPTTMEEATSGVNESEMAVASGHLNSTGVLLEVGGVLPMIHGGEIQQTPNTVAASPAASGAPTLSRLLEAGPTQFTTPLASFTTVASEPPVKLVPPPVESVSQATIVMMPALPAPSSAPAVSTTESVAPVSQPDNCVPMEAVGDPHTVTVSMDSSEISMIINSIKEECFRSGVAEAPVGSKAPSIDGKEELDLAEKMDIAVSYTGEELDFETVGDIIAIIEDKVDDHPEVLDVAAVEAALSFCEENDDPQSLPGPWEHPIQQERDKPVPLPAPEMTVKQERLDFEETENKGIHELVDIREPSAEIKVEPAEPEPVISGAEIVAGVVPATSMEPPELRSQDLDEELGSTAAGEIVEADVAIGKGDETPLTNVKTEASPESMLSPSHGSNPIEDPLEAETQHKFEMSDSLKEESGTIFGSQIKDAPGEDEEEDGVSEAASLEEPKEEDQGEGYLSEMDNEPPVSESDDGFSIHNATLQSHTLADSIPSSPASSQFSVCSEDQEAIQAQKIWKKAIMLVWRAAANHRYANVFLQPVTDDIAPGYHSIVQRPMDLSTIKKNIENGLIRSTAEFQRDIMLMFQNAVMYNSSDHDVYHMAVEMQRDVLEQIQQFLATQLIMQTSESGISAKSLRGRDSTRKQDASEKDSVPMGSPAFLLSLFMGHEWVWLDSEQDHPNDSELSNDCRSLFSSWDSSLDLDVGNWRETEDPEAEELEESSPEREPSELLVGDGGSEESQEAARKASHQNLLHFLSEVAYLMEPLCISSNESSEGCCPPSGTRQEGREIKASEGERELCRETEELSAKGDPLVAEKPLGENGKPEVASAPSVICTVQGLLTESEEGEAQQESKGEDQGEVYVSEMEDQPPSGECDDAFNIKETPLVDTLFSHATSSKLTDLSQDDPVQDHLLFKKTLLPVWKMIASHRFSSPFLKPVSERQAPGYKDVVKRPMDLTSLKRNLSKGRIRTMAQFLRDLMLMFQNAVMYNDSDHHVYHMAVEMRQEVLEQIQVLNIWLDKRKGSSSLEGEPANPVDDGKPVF
inactive: [1] 0.035 | [2] -0.091 | [3] 0.167 | [4] 0.046 | [5] 0.038

ARL3 (UniProt P36405)
inactive: [1] -0.002 | [2] 0.04 | [3] 0.038 | [4] -0.06 | [5] -0.005

AGPAT5 (UniProt Q9NUQ2)
Chain of UniProt Q9NUQ2 (Q9NUQ2 whole entry, looked up): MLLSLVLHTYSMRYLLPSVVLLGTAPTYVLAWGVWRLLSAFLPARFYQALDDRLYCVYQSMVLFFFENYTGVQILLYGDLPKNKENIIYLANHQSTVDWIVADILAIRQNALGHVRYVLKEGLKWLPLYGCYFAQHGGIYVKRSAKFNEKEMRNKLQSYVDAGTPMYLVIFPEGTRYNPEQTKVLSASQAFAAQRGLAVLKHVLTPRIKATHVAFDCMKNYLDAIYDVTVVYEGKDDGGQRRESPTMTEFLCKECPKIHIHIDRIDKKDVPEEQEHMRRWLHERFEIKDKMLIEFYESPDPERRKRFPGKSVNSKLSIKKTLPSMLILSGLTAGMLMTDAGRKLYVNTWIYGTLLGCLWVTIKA
inactive: [1] -0.015 | [2] 0.064 | [3] 0.007 | [4] -0.008 | [5] -0.025

B4GALNT1 (UniProt Q00973)
inactive: [1] -0.029 | [2] -0.068 | [3] -0.001 | [4] -0.102 | [5] -0.062
